Measured values taken from PubChem BioAssay.
Unmarked numbers belong to inactive results. How the calls were made is not given here.

molecular target: Pantothenate synthetase (Mycobacterium tuberculosis (strain ATCC 25618 / H37Rv)) (UniProt P9WIL5); experiment: Coupled enzyme confirmation of inhibitors against recombinant Mtb PanC (AID 375); conditions: coupled enzyme assay; at 10 µM, stronger effect = higher value;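 further: 0% = full reaction with vehicle and 100% = no enzyme background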
Sequence (P9WIL5 whole entry, looked up): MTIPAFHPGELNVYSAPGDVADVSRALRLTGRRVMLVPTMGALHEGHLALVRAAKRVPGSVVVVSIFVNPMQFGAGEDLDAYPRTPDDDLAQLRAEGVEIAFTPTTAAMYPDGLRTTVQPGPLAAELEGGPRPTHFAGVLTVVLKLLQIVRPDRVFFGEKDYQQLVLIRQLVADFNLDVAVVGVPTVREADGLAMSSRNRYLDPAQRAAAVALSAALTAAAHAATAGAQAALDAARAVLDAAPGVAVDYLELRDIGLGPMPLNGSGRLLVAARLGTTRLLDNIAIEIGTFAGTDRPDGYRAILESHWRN

Compound	inhibition
CCOc1ccc(C(=O)Nc2ccc(N3CCN(C)CC3)cc2)cc1Br	0%
Cc1ccc(C)c(NC(=O)c2ccc3c(c2)N(Cc2ccc(F)cc2)C(=O)CS3=O)c1 (stereo not given)	0%
Cc1onc(-c2ccccc2)c1C(=O)Nc1sc2c(c1C(N)=O)CCC2	5%
Cc1cc(C)n(C(=O)CCCCCC(=O)n2nc(C)cc2C)n1	6%
CCCCP(=O)(CCCC)c1ccccc1C(=O)O	3%
Cc1c(C(=O)NC2CCCc3ccccc32)oc2ccc(S(=O)(=O)N3CCOCC3)cc12 (stereo not given)	6%
CCCCn1c2c(c3ccccc31)CCc1nonc1-2	1%
CCCC(=O)Nc1ccc(C(=O)O)cc1NC(=O)CCC	0%
Cc1cccc2sc(NC(=O)CN(C)S(=O)(=O)c3cccs3)nc12	2%
COc1cc(C2c3c(oc4ccccc4c3=O)C(=O)N2c2ccc(C)cn2)ccc1O (stereo not given)	0%
CCOC(=O)C1=C(CC)Nc2ccccc2N=C1NC(=O)Nc1ccccc1OC	2%
c1ccc(C2(Cn3ccc4ccccc43)OCCO2)cc1	0%
CCOC(=O)c1ccc(N=c2sc(C(=O)OC)cc(=O)n2Cc2ccco2)cc1	0%
COC(=O)Nc1sccc1C(=O)Nc1sccc1C(=O)OC	0%
Cc1ccc(NC(=O)c2oc3ccc(S(=O)(=O)N4CCOCC4)cc3c2C)cc1C	3%
NC(=O)CSc1nnc(-c2ccc(O)cc2)n1Cc1ccco1	0%
CC(=O)Nc1nc(-c2ccc(Cl)cc2)nc(C)c1C(C)=O	0%
Cc1c(N(C)C)nc2ccccc2c1N	0%
CCOC(=O)Cc1nnc(NC(=O)CSc2nnc3c4ccccc4n(C(C)C)c3n2)s1	1%
Cn1c(=O)n(C)c2cc(CNc3ccc(N4CCOCC4)c(C(=O)O)c3)ccc21	11%

Compound	inhibition
CCn1c(SCC(=O)Nc2ccc3c(c2)OCO3)nnc1-c1cnccn1	0%
O=C(Nc1cccnc1)c1cc2c(ccc3ccccc32)o1	0%
CN(Cc1ccccc1)Cc1nc2c(c(=O)n(C)c(=O)n2C)n1Cc1ccc(Cl)cc1	0%
CCn1nnnc1SCC(=O)N1c2ccccc2CCc2ccccc21	1%
Cc1cnc(NC(=O)CSc2nnc(COc3c(C)cccc3C)o2)s1	8%
COc1ccc(C2c3c(oc4ccccc4c3=O)C(=O)N2Cc2ccncc2)cc1OC (stereo not given)	6%
O=C(Nc1ccc(S(=O)(=O)N2CCCCCC2)cc1)c1ccco1	2%
Cn1c(COc2ccccc2)nnc1SCC(=O)Nc1ccc(N2CCOCC2)c(Cl)c1	6%
CCN(CC)c1ncc(C)c(=O)[nH]1	1%
Cc1cccc(C)c1NC(=O)c1cc(S(=O)(=O)N2CCOCC2)ccc1F	0%
CCC(c1c(C)n(C)n(-c2ccccc2)c1=O)c1c(C)n(C)n(-c2ccccc2)c1=O	1%
O=C(CCNC(=O)c1ccc(Br)o1)NC1CCCC1	0%
c1ccc(N2CCN(Cc3cn4cccnc4n3)CC2)cc1	3%
CN(C)S(=O)(=O)c1ccc(S(=O)(=O)N(Cc2ccco2)Cc2ccccc2Cl)cc1	3%
Nn1c(Cc2ccccc2F)nnc1SCC(=O)N1CC(=O)Nc2ccccc21	0%
CCOC(=O)C1CCN(C(=O)CN(c2ccc(Cl)c(C(F)(F)F)c2)S(C)(=O)=O)CC1	4%
COC(=O)c1cc(-c2ccccc2)sc1NC(=O)c1cc(C)on1	0%
Cc1cc(C)c2[nH]c(=O)c(C(c3nnnn3Cc3ccc4c(c3)OCO4)N3CCC(C)CC3)cc2c1 (stereo not given)	0%
Cc1ccc(F)cc1NC(=O)Cc1nn(C)c(=O)c2ccccc12	1%
CCN(CC)C(=O)C1CCC(CNS(=O)(=O)c2cccc3cccnc23)CC1 (stereo not given)	0%
